Source: PubChem BioAssay (National Center for Advancing Translational Sciences (NCATS))
Shown are actives, neighbours in structure and some others; about 2.3% of the full set was active somewhere.
HepG2 tox: counter-screen for TGF-b inhibitors: cytotoxicity in HepG2 cells | HepG2 CAGA-GFP viability, ATP luminescence, 18 h | Potency, µM (series often up to 46.1 µM), for inactives: at the highest dose activity change, negative = cytotoxicity, actives largely listed as cytotoxic | 410,000 compounds, 0.76% hits
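CellTiter-Glo luminescence gave cytotoxicity after 18 hours at 37 degrees C. The cells were HepG2 CAGA-GFP in 1% FBS DMEM, stimulated with 500 pg/mL TGF-beta after compound addition. %Activity was normalised to no-cell wells (complete cell-killing) and DMSO (no toxicity), and curves were fitted and classified.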
ATXN viability: cell viability loss in ATXN counter-screen | S2 cells (HEK-293 line with an ATXN2-luciferase reporter) viability, CellTiter-Fluor protease fluorescence, 24 h | Potency, µM (titrated, usually from 56.7 µM), most hits filed as cytotoxic | 400,000 compounds, 0.49% hits | AID 651635; further: nearly all actives have a fitted effect of over 40% in size
TGFb inhibitor: blocks TGF-b signaling; HepG2 CAGA-GFP TGF-b/SMAD3 reporter, GFP fluorescence, 18 h; TGF-beta stimulated, 500 pg/mL final; Potency, µM (doses to about 46.1 µM), without a hit: top-dose activity, negative = inhibition, usual class: inhibitors; 410,000 compounds, 1.2% hits; AID 588855; further: on the % scale 0 is the no-effect control and ±100 the full control effect; nearly all actives have a fitted effect of over 65% in size
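Smad-responsive CAGA-GFP expression was quantified in HEPG2 cells exposed to compounds and 500 pg/mL final TGF-beta for 18 h at 37 degrees C; unstimulated wells defined full inhibition.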
ATXN2 expr inh: reduces ATXN2 reporter expression in HEK-293 cells; 360,000 compounds, 0.72% hits; Potency, µM (top dose mostly 57 µM), for inactives: at the top dose activity change, negative = inhibition, usual class: inhibitors; HEK-293 ATXN2-luciferase reporter, luminescence, 24 h; further: on the % scale 0 is the no-effect control and ±100 the full control effect; nearly all actives have a fitted effect of over 55% in size
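qHTS (up to 57 uM final) was run with 24 h compound exposure of reporter cells at 37 °C. Each well was multiplexed: SteadyGlo luminescence measured ATXN2-luciferase expression after a fluorogenic Gly-Phe-AFC viability readout (25 uM final).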
Starred values were filed as active, the others as inactive; i = inactive; ? = inconclusive; . = no result given. The call rests on the fitted dose curve; in most records, active means well fitted curve in the direction sought with a large enough effect; inconclusive means small, poorly fitted or top-dose-only effect, or another doubt; inactive means no such curve, though single readings can be large; an effect the other way counts as inactive or inconclusive. Potency means the concentration at half of the fitted maximal effect.

SMILES	HepG2 tox	ATXN viability	TGFb inhibitor	ATXN2 expr inh
CCN(CC)CCCNC(=O)c1cc(-c2ccc(Cl)c(Cl)c2)on1	16µM*	?	?	?
Cc1ccc(C2N=C(Nc3nc4ccccc4o3)NC3=C2C(=O)CC(C)(C)C3)cc1 (centres undefined)	6%	.	1%	.
C[C@@]1(c2cc(-c3cncnc3)c(F)cc2F)CCSC(N)=N1	.	.	.	14%
CCN1C/C(=C/c2ccc(OC)c(O)c2)C(=O)/C(=C/c2ccc(OC)c(O)c2)C1	-2%	?	?	.
CC(CC12CC3CC(CC(C3)C1)C2)NCc1ccccc1O (centres undefined)	16µM*	?	18µM*	-53%
CC(C)(C)n1ncc2c(=O)n(Cc3ccc(F)c(C(F)(F)F)c3)cnc21	-12%	.	?	.
O=C1CC(c2ccc(Cl)cc2)CC(=O)N1	.	i	.	-1%
C[C@@H](Oc1ccc2[nH]nc(C=Cc3cnn(CCO)c3)c2c1)c1c(Cl)cncc1Cl	.	.	.	22µM*
Cc1ccc(C(=O)NCC(=O)OCC(=O)c2ccc3ccccc3c2)cc1	-2%	.	-3%	.
N#C/C(=C\c1cccc(NC(=O)c2ccccc2Cl)c1)C(=O)NCCc1ccccc1	11µM*	i	?	-37%
Cc1ccc(CSc2nnc(-c3ccc(NC(=O)CCc4ccccc4)cc3)n2C)cc1	3%	.	3%	.
COc1c(CC=C(C)C)cc(C2CC(=O)c3c(O)cc(O)cc3O2)cc1CC=C(C)C (centres undefined)	16µM*	.	14µM*	?
C=C1C(=O)OC2CC1C(O)CC(C)=CCCC(C)=CC(O)CC2C (centres undefined)	-113%	.	11µM*	?
CC(=O)OC(C)OC(=O)C(C)c1ccc(-c2ccccc2)c(F)c1 (centres undefined)	.	i	.	11%
O=C(CSc1nnc(Cc2ccccc2)o1)N1CCc2ccccc21	6%	i	?	-8%
O=C([C@@H]1C[C@@H](Sc2nc3ccccc3[nH]2)CN1CC1CCCCC1)N1CCOCC1	.	i	.	.
C[C@@H]1C[C@H]2[C@@H]3CCC4=CC(=O)C=C[C@]4(C)[C@@]3(F)C(O)C[C@]2(C)[C@@]1(O)C(=O)CO (some centres undefined)	5%	.	6%	.
Cc1ccccc1Nc1nc(NCc2ccco2)c2ccccc2n1	-37%	?	?	?
CCCN1/C(=C2/SC(=S)N(CC)C2=O)C=Cc2ccccc21	-27%	?	-17%	-7%
CCOc1ccc(N(CC)S(=O)(=O)c2cc(Br)cc3c2N(C(C)=O)C(C)C3)cc1 (centres undefined)	-55%	i	10µM*	-9%
CCn1cc(C(=O)NC(C)C23CC4CC(CC(C4)C2)C3)cn1 (centres undefined)	-1%	i	8%	-2%
COc1ccc2c(c1)-c1nc(-n3ncc(C(=O)N(C)CC4CCCN(C)C4)c3C3CC3)ncc1CC2 (centres undefined)	.	i	.	.
O=C(c1ccc(Nc2nccc(-c3cc4ccccc4s3)n2)cc1)N1CCC(N2CCCC2)CC1	.	.	.	19µM*
O=C(Nc1cccc(Br)c1)Nc1nc2c(s1)CCCCCC2	-18%	?	11µM*	-28%
Cc1[nH]n(-c2ccccc2)c(=O)c1/C=N/NC(=O)c1ccc(O)cc1O	-19%	?	-3%	.
SMILES	HepG2 tox	ATXN viability	TGFb inhibitor	ATXN2 expr inh
CCOc1ccc(NC(=O)c2c(Nc3ccccc3C)sc(C(=O)c3ccccc3)c2N)cc1	-41%	i	?	3%
CCCC(NCC(O)COc1ccc(-c2ccccc2)cc1)c1ccccc1 (centres undefined)	-110%	?	?	19µM*
O=C(NCCCCCCNC(=O)OCc1ccccc1)OCc1ccccc1	0%	i	-12%	-17%
CC(NCCCOc1cccc2ccccc12)c1ccccc1 (centres undefined)	20µM*	?	?	.
Cc1[nH]nc(-c2cccnc2)c1N=NN(C)C	14µM*	.	?	0%
O=C1C=C(c2ccc3[nH]ccc3c2)C[C@@H](c2ccc(Cl)cc2)C1	-23%	?	11µM*	0%
O=S1(=O)CCOC[C@H](c2ccccc2)N1Cc1ccc(Cl)c(Cl)c1	-11%	.	?	.
